In PubChem BioAssay one finds composite z-score and composite Z-score data, which are given here for 16 molecules.

Activity calls are given as the source filed them.

In one experiment the target is Albumin (Bos taurus) (UniProt P02769). Nature of the experiment: compounds binding labelled BSA control protein – biochemical, small-molecule microarray, Alexa647 label, 635/667 nm fluorescence, artefact control for SMM control protein annotation, profiling panel (AID 1118).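 Also: score merges 667 nm emission intensity and signal-to-noise per printed compound spot.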 To be noted: BSA-A647 binding, fluorescence 635 nm, higher = more signal.
Experiment [1] can be described thus: probe aXIP binding to arrayed compounds – biochemical, NeuroSMM set, 635/667 nm fluorescence, primary screen (AID 1119).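 Also: probe is the protein aXip251-270 applied at 1 µg/mL to compound-printed slides; binding of probe to printed compounds measured as 667 nm fluorescence plus signal to noise.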 To be noted: small-molecule microarray, higher = more signal, called active from +8 up or from −8 down.
Experiment [2] is described as follows: probe aNOTCH3 binding on compound microarray – biochemical, small-molecule microarray, 635/667 nm fluorescence, primary screen (AID 1120).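 Also: probe is a biotin-tagged antibody raised against NOTCH3 rather than NOTCH3 protein; score merges spot fluorescence near 667 nm with spot signal to noise.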 To be noted: higher = more signal.
A short description of experiment [3]: probe aNOTCH2 binding on compound microarray – biochemical, small-molecule microarray, 635/667 nm fluorescence, primary screen (AID 1121).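 Also: score merges feature fluorescence read at 667 nm with its signal to noise.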 To be noted: higher = more signal.
Experiment [4] has as its target Carbonic anhydrase 2 (Homo sapiens) (UniProt P00918). Kind of experiment: compounds binding carbonic anhydrase 2 – biochemical, small-molecule microarray, Alexa647-labelled CAII, profiling panel (AID 1122). To be noted: CAII-A647 binding fluorescence, higher = more signal.
The nature of experiment [5]: COS7 lysate on small-molecule microarray, probe aHis, 635 nm (AID 1123).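 Also: z-score combines 667nm fluorescence intensity with signal-to-noise per printed compound spot.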 To be noted: COS7 cell lysate, fluorescence, higher = more signal.
Experiment [6] is described as follows: probe aLAP1 signal on lysate-treated microarray – cell lysate, small-molecule microarray, COS7 lysate, primary screen (AID 1124).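 Also: lysate comes from COS7 cells expressing LAP1 and is applied at 0.3 µg/mL; score merges spot fluorescence near 667 nm with signal-to-noise over triplicate slides.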 To be noted: probe aLAP1, fluorescence, higher = more signal.
In the next experiment the test system is Sam68 (KHDRBS1). Nature of the experiment: compounds binding KHDRBS1 protein – biochemical, small-molecule microarray, 635 nm fluorescence, primary screen (AID 1125).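 Also: score merges 667 nm channel intensity with signal to noise over triplicate slides.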 To be noted: higher = more signal.
Experiment [7] concerns Chordin-like protein 2 (CHRDL2). Nature of the experiment: compounds binding chordin-like 2 – biochemical, small-molecule microarray, 635 nm fluorescence, primary screen (AID 1126).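 Also: printed compound slides probed with Chrdl2 protein at 4 µg/mL for 1 h at 4 C; score merges 667 nm emission intensity with signal to noise over three replicate slides.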 To be noted: fluorescence 635 nm, higher = more signal.
Experiment [8] deals with Concanavalin-A (Canavalia ensiformis) (UniProt P02866). Nature of the experiment: compounds binding concanavalin A lectin – biochemical, small-molecule microarray, Alexa647 label, 635 nm, artefact control for SMM control protein annotation, primary screen (AID 1127).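 Also: z combines 667 nm emission intensity with signal-to-noise across three replicate slides.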 To be noted: ConA-A647 binding fluorescence, higher = more signal.
Sequence of Concanavalin-A (Canavalia ensiformis) (P02866 whole entry, looked up): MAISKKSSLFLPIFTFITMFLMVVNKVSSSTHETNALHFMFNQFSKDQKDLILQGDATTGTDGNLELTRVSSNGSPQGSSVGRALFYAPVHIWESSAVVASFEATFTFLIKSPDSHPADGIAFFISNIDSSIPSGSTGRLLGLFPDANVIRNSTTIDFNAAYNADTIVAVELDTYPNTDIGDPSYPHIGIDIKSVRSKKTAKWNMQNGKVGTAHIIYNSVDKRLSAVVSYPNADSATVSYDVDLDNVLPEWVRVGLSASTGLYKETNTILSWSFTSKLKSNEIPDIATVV

Sequence of Albumin (Bos taurus) (P02769 whole entry, looked up): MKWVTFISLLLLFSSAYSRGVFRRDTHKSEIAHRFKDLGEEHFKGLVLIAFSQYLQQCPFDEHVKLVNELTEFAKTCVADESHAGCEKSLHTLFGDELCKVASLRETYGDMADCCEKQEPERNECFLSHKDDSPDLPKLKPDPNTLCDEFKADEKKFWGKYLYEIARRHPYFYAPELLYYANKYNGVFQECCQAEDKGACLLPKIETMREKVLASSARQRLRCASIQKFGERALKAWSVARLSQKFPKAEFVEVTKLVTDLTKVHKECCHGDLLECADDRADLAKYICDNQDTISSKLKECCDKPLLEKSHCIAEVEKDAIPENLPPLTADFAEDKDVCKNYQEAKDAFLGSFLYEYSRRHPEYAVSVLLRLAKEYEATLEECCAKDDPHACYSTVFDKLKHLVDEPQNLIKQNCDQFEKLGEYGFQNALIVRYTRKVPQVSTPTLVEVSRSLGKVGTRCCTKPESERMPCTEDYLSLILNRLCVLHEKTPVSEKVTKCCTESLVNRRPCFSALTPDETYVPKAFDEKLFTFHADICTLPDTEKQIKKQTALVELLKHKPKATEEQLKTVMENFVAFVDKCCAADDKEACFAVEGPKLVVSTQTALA

As to `[N-]=[N+]=Nc1ccccc1[C@H]1OC(c2ccc(OCCCO)cc2)=N[C@@]1(Cc1ccccc1)C(=O)NCCN1CCOCC1`, the composite z-score in the experiment with Albumin (Bos taurus) amounted to 0.887; in experiment [2], 0.457; in [3], 0.117; in experiment [4], 0.529; in [5] it was 2.87; in experiment [6], 0.634. For the same molecule, the composite z-score in the experiment on Sam68 (KHDRBS1) is 1.3; in experiment [7] it was 0.0045; in experiment [8] it was 1.16. For the same molecule, the composite Z-score in experiment [1] was 1.16 (inactive).
On to `C=CCNC(=O)[C@@H]1[C@H]2C(=O)O[C@H](c3ccccc3)[C@H](c3ccccc3)N2[C@H](c2ccc(O)cc2)[C@@]12C(=O)N(C(=O)OCCOC)c1ccc(C#CC3=CCCCC3)cc12`, for which the composite z-score in the experiment with Albumin (Bos taurus) was 0.179; in [2], 0.138; in [3] it was -0.14; in experiment [4], 0.32; in experiment [5] it was 1.57; in [6], 0.354. The figures for the composite z-score (in the experiment with Sam68 (KHDRBS1); in experiment [7]; in experiment [8]) were 1.28, 0.673 and 0.737, respectively. Also, in experiment [1], the composite Z-score was 0.683 (inactive).
`COc1ccccc1CN1C(=O)c2ccccc2[C@](Cc2ccccc2I)(C(=O)O)[C@@H]1c1ccc(CO)cc1`: the composite z-score is 0.76 with Albumin (Bos taurus); 0.0961 in experiment [2]; -0.0238 in experiment [3]; 0.328 in [4]; 2 in experiment [5]; 0.704 in [6]. Also, the composite z-score in the experiment with Sam68 (KHDRBS1) is 1.27; in experiment [7] it was 0.227; in experiment [8] it was 1.18. Moreover, the composite Z-score in experiment [1] was 0.114 (inactive).
Take `CN(C)C(=O)[C@]1(CCC(=O)OC(C)(C)C)N=C(c2ccc(OCCCO)cc2)O[C@@H]1c1ccccc1CN=[N+]=[N-]`: the composite z-score is 1.01 with Albumin (Bos taurus); 0.0749 in experiment [2]; -0.0037 in experiment [3]; 0.673 in [4]; 3.17 in [5]; 1.15 in experiment [6]. For the same molecule, the composite z-score in the experiment on Sam68 (KHDRBS1) was 1.34; in [7], -1.24; in experiment [8], 1.12. Moreover, the composite Z-score in [1] is -0.579 (inactive).
Regarding `O=C1C2C=CC(C(O)c3cccc(O)c3)N(Nc3ccc([N+](=O)[O-])cc3)C2C(=O)N1c1ccccc1` (stereo not given), the composite z-score with Albumin (Bos taurus) was 0.477; in experiment [2], 0.0116; in experiment [3], -0.0703; in experiment [4] it was 0.788; in experiment [5] it was 0.762; in [6] it was 0.153. In addition, the values for the composite z-score (with Sam68 (KHDRBS1); in experiment [7]; in experiment [8]) were 0.821, -0.264 and 0.41, respectively. Moreover, the composite Z-score in experiment [1] was -0.335 (inactive).
As to `COc1ccc([Si](C)(C)[C@@H]2[C@@H](CC(=O)N3Cc4ccccc4C[C@H]3CO)O[C@]3(C(=O)N(Cc4ccc(N5C(=O)c6cccc7cccc5c67)cc4)c4ccccc43)[C@H]2C)cc1`, the composite z-score is -0.604 in the experiment with Albumin (Bos taurus); 0.171 in experiment [2]; -0.0728 in experiment [3]; 0.351 in [4]; 1.25 in [5]; -0.0469 in experiment [6]. Further, the composite z-score amounted to 1.31 in the experiment on Sam68 (KHDRBS1), 1.18 in experiment [7] and 0.988 in experiment [8]. Further, the composite Z-score in experiment [1] was 0.535 (inactive).
For the molecule `COc1ccc(CCNC(=O)[C@@]2(c3ccc([N+](=O)[O-])cc3)CC(=O)N(C3CCCCC3)[C@@H]2c2ccc(CO)cc2)cc1`, the composite z-score with Albumin (Bos taurus) is 0.143; in experiment [2] it was 0.245; in experiment [3], 0.0224; in experiment [4], 0.283; in experiment [5] it was 1.89; in experiment [6] it was 0.0344. In addition, the composite z-score in the experiment on Sam68 (KHDRBS1) is 1.16; in [7], -0.0865; in [8], 0.952. The composite Z-score in experiment [1] is 0.665 (inactive).
For `CCOC(=O)C[C@H]1[C@H](OC(=O)c2ccc(C(=O)c3ccccc3)cc2)[C@@H](NC(=O)CC(C)C)c2cc(OCCCO)ccc2N1C(=O)c1ccccc1`, the composite z-score in the experiment with Albumin (Bos taurus) was 0.415; in experiment [2], 0.104; in experiment [3] it was -0.0357; in experiment [4] it was 0.351; in [5], 1.01; in experiment [6], -0.0609. Further, the composite z-score was 1.3 with Sam68 (KHDRBS1), 0.262 in experiment [7] and 1.05 in experiment [8]. The composite Z-score in [1] is -0.24 (inactive).
In the case of `CCOC(=O)[C@@H]1CCCCN1C(=O)C(=O)OC`, the composite z-score with Albumin (Bos taurus) is 0.145; in [2], -0.0431; in experiment [3], -0.274; in [4], -0.177; in experiment [5] it was 0.226; in experiment [6], 0.193. Also, the composite z-score in the experiment with Sam68 (KHDRBS1) was 0.322; in experiment [7], -0.0507; in [8], 0.131. Further, the composite Z-score in [1] was -0.587 (inactive).
As to `CCCCCN1CC=CC23O[C@@H]4/C=C\CCC(C)OC(=O)C4[C@H]2C(=O)N(C(CO)C(C)C)[C@@H]3C1=O` (stereo not given in full), the composite z-score with Albumin (Bos taurus) is 0.157; in [2] it was -0.247; in experiment [3], -0.182; in experiment [4], 0.824; in experiment [5], 0.337; in experiment [6], 0.57. Further, the composite z-score was 0.132 in the experiment with Sam68 (KHDRBS1), -0.461 in experiment [7] and 0.192 in experiment [8]. For the same molecule, the composite Z-score in experiment [1] was 0.141 (inactive).
`COc1cc(OC)c(C(O)C2C=CC3C(=O)N(Cc4ccccc4)C(=O)C3N2n2cnnc2)cc1Br` (stereo not given): the composite z-score with Albumin (Bos taurus) was 0.725; in [2], 0.056; in [3] it was -0.0398; in experiment [4] it was 0.377; in [5], 1.64; in experiment [6] it was 0.953. For the same molecule, the results for the composite z-score (in the experiment with Sam68 (KHDRBS1); in [7]; in [8]) were 1.2, -1.15 and 0.756, respectively. Besides, the composite Z-score in experiment [1] is -0.395 (inactive).
Regarding `CCOC(=O)C[C@H]1[C@H](OC(=O)Cc2ccc3c(c2)OCO3)[C@@H](NC(=O)c2ccc3ccccc3n2)c2cc(OCCCO)ccc2N1C(=O)c1ccc2ccccc2n1`, the composite z-score in the experiment with Albumin (Bos taurus) was 0.208; in experiment [2], -0.0646; in experiment [3] it was -0.135; in [4], 0.371; in [5] it was 0.986; in experiment [6] it was 0.171. Also, the composite z-score in the experiment with Sam68 (KHDRBS1) was found to be 0.796; in [7], 0.0741; in [8], 1.07. In addition, the composite Z-score in [1] is -0.0069 (inactive).
In the case of `COCCOC(=O)N1C(=O)[C@@]2(c3ccccc31)[C@H](C(=O)NC[C@H](O)c1ccccc1)[C@H]1C(=O)O[C@H](c3ccccc3)[C@H](c3ccccc3)N1[C@@H]2c1ccc(O)cc1`, the composite z-score in the experiment with Albumin (Bos taurus) was -0.411; in experiment [2], -0.198; in experiment [3], 0.0377; in [4] it was 0.432; in experiment [5], 2.28; in [6], 0.236. The composite z-score in the experiment with Sam68 (KHDRBS1) came to 1.3; in experiment [7], 1.04; in experiment [8] it was 1.12. Besides, in experiment [1], the composite Z-score was 0.244 (inactive).
`CC(C)(C)OC(=O)CC[C@@]1(C(=O)NCC(O)CO)N=C(c2ccc(OCCCO)cc2)O[C@@H]1c1ccccc1CN=[N+]=[N-]` (stereo not given in full): the composite z-score was determined as 0.347 with Albumin (Bos taurus); 0.0297 in [2]; 0.124 in [3]; 0.836 in experiment [4]; 1.34 in experiment [5]; 0.398 in [6]. In addition, the composite z-score with Sam68 (KHDRBS1) stood at 0.941; in experiment [7], 0.333; in experiment [8] it was 0.922. Also, the composite Z-score in experiment [1] was -0.0662 (inactive).
For the molecule `COc1ccc([Si](C)(C)[C@@H]2[C@@H](CCO)O[C@]3(C(=O)N(Cc4ccccc4)c4ccc(N5CCOC5=O)cc43)[C@H]2C)cc1`, the composite z-score with Albumin (Bos taurus) was 0.279; in experiment [2], -0.0647; in experiment [3] it was -0.102; in experiment [4], 0.324; in [5], 0.747; in [6], 0.294. The figures for the composite z-score (in the experiment with Sam68 (KHDRBS1); in experiment [7]; in [8]) were 1.32, 0.127 and 0.816, respectively. The composite Z-score in experiment [1] was 0.774 (inactive).
With `CC(CO)N1C(=O)[C@@H]2[C@H]3C(=O)OCC=C[C@H]3OC23C=CCN(Cn2nnc4ccccc42)C(=O)[C@@H]13` (stereo not given in full), the composite z-score in the experiment with Albumin (Bos taurus) was -0.779; in experiment [2], -0.256; in [3], -0.13; in experiment [4] it was 0.419; in [5], 0.523; in [6], -0.199. The composite z-score was -0.766 in the experiment on Sam68 (KHDRBS1), -0.851 in experiment [7] and -0.967 in experiment [8]. In addition, the composite Z-score in experiment [1] is 0.6 (inactive).
